ATG4B inh: blocks human ATG4B protease cleavage of LC3 substrate; inhibition, % at 8.33 µM; ATG4B cleavage of LC3-PLA2, NBD-HPC fluorescence, 1 h; AID 504462; 0.51% of 340,000 active; Q9Y4P1; in the data active means inhibition above about 40%
Target sequence (Q9Y4P1 whole entry, looked up): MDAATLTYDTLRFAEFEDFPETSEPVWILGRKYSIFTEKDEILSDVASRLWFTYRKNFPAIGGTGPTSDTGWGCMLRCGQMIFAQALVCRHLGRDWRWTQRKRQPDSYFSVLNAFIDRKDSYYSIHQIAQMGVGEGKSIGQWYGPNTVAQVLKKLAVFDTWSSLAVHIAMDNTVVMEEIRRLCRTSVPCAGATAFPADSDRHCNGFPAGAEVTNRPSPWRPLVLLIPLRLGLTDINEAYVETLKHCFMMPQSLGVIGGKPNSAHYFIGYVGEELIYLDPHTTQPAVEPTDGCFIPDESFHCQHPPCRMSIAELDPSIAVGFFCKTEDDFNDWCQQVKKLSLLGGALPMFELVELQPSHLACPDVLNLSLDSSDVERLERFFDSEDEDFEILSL
CR mimetic SO: caloric restriction mimetics inhibiting age-related superoxide in yeast. S. cerevisiae aged cells, superoxide DHE fluorescence; stronger effect = lower value. superoxide response (% of plate mean), % at 10 µM. 0.18% of 330,000 active. AID 2690;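 active means superoxide response under a set limit, about three screen SD below normal, cut at about 65% in these data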;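 further: yeast aged for seven days with compound at 30 °C before DHE staining; 100% = average MFI of all compound-treated wells on the plate with controls excluded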
GRK2 inh: blocks RNA aptamer binding to human GRK2; bead flow cytometry, FAM-aptamer displacement from GRK2; inhibition of aptamer binding, % at 10 µM; 0.59% of 330,000 active;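 active means inhibition of aptamer binding above 40%, roughly 3 SD of noise, on plates passing a quality check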;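 further: median bead fluorescence of bound FAM aptamer so fluorescent compounds give negative values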
Efflux pump mplx: blocks antifungal efflux pumps in multiplex yeast assay. S. cerevisiae Candida pump triplex, Nile Red efflux. inhibition, % at 10 µM. 0.44% of 330,000 active. AID 485275;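 active means plate passing quality check with inhibition over a set limit, or well fluorescence over plate mean plus 4 SD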;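 further: Nile Red retained in pooled yeast measured as flow cytometry median fluorescence; 0% = buffer negative control and 100% = Enniatin B positive control; higher means more Nile Red kept so more efflux inhibition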
Yeast cmpd fluor: compound fluorescence in yeast efflux pump counter-screen; 4% of 1,700 active; fluorescence ratio to DMSO, % at 10 µM; S. cerevisiae AD/pABC3, flow cytometry; shares compounds with Efflux pump mplx;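 active means fluorescence ratio to DMSO above its plate's cutoff, the plate mean ratio plus 5 SD, cut at about 210% in these data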;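 further: unstained yeast with no Nile Red so the signal is compound autofluorescence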
Mdr1 pump inh: inhibitors of Candida albicans Mdr1 efflux pump. shares compounds with Efflux pump mplx. S. cerevisiae AD/CaMDR1, Nile Red efflux, flow cytometry. inhibition, % at 10 µM. 1% of 1,700 active; in the data active means inhibition above about 26%;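 further: 0% = DMSO vehicle and 100% = reference inhibitor; higher means more Nile Red retained so more efflux inhibition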
Cdr2 pump inh: blocks the Candida albicans Cdr2 efflux pump in yeast; S. cerevisiae AD/CaCDR2, Nile Red retention, flow cytometry; AID 588520; 4% of 1,700 active; shares compounds with Efflux pump mplx; Nile Red retention ratio vs DMSO, % at 10 µM; in the data active means Nile Red retention ratio vs DMSO above about 190%;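 further: higher ratio means more blocking of Cdr2 efflux of the dye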
CaCdr1 efflux inh: blocks the Candida albicans Cdr1 efflux pump in yeast | S. cerevisiae AD/CaCDR1, Nile Red efflux, flow cytometry | 1% of 1,700 active | AID 588522 | inhibition, % at 10 µM | shares compounds with Efflux pump mplx;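 active means inhibition above the screen-wide mean plus twice its standard deviation, cut at about 32% in these data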
Numbers without * were called inactive. Only some compounds are listed: those with a hit (about 1.6% of all), similar ones and a draw of the others.

Screening Cc1nn(C)c(C)c1/C=N/NC(=O)CCn1cc([N+](=O)[O-])cn1 returned ATG4B inh -11, CR mimetic SO 88, GRK2 inh 3, Efflux pump mplx 14*, Yeast cmpd fluor 93, Mdr1 pump inh 0, Cdr2 pump inh 96 and CaCdr1 efflux inh 0.
Screening O=C(Oc1ccc(/C=N/NC(=O)c2ccccn2)cc1)c1ccc(Br)cc1 returned ATG4B inh 3, CR mimetic SO 115, GRK2 inh 2, Efflux pump mplx 7.2*, Yeast cmpd fluor 101, Mdr1 pump inh 0, Cdr2 pump inh 102 and CaCdr1 efflux inh 0.
For COc1ccccc1NC(=O)COC(=O)c1ccccc1C(=O)N1CCN(c2ccccc2)CC1 the results were ATG4B inh -10, CR mimetic SO 91, GRK2 inh 1 and Efflux pump mplx 0.
`CC(SCc1ccccc1)C(=O)N/N=C/c1ccc(OCC(=O)NCc2ccco2)cc1` (configuration not stated) gave ATG4B inh -16, CR mimetic SO 109, GRK2 inh 0, Efflux pump mplx 14*, Yeast cmpd fluor 118, Mdr1 pump inh 0, Cdr2 pump inh 94 and CaCdr1 efflux inh 1.
`CN1CCN(C(=O)/C=C/c2ccc([N+](=O)[O-])cc2)CC1` gave ATG4B inh -8, CR mimetic SO 130, GRK2 inh 0, Efflux pump mplx 12*, Yeast cmpd fluor 98, Mdr1 pump inh 0, Cdr2 pump inh 89 and CaCdr1 efflux inh 0.
CC1=CC(=C(C#N)C#N)C=C(C)N1CCC(C)C was read as ATG4B inh 1, CR mimetic SO 89, GRK2 inh 0 and Efflux pump mplx 0.
For CCOc1ccc(N(CC(=O)N2CCCC2)S(=O)(=O)c2ccc(Cl)cc2)cc1 the results were ATG4B inh -8, CR mimetic SO 97, GRK2 inh 0 and Efflux pump mplx 0.
`CCC1=C(OC(=O)N(CC)CC)N2C(=O)OC(=NCCc3c[nH]c4ccccc34)[C@]2(Cc2ccccc2)[C@H]2C1=CC[C@H]1C(=O)N(C)C(=O)[C@H]12` gave ATG4B inh 5, CR mimetic SO 99, GRK2 inh 0, Efflux pump mplx 96*, Yeast cmpd fluor 112, Mdr1 pump inh 39*, Cdr2 pump inh 125 and CaCdr1 efflux inh 1.
For COc1ccc(CN2C[C@H]3CCCN3c3cc(Br)ccc3S2(=O)=O)cc1 the results were ATG4B inh -2, CR mimetic SO 99, GRK2 inh 3 and Efflux pump mplx 0.
`COc1ccccc1-c1nc(C(N)=O)c2[nH]c(=O)n(-c3cccc(C)c3)c2n1` gave ATG4B inh -12, CR mimetic SO 98, GRK2 inh 1, Efflux pump mplx 0.4*, Yeast cmpd fluor 104, Mdr1 pump inh 1, Cdr2 pump inh 112 and CaCdr1 efflux inh 1.
O=C1CC2(CCCC2)C(=O)N1CN1CCN(S(=O)(=O)c2ccc(Cl)c(Cl)c2)CC1 was read as ATG4B inh -8, CR mimetic SO 87, GRK2 inh 2 and Efflux pump mplx 0.
`CCOc1ccccc1OCC(=O)Nc1nnc(COC)s1` gave ATG4B inh -4, CR mimetic SO 84, GRK2 inh 0, Efflux pump mplx 0, Yeast cmpd fluor 104, Mdr1 pump inh 0, Cdr2 pump inh 96 and CaCdr1 efflux inh 0.
For O=C(NC1CCCc2ccccc21)c1cc(F)cc(F)c1 (configuration not stated) the results were ATG4B inh -10, CR mimetic SO 96, GRK2 inh 2 and Efflux pump mplx 0.
For Cc1nc(Cl)c(C(=O)NCCc2ccccc2)c(C)c1[N+](=O)[O-] the results were ATG4B inh -7, CR mimetic SO 101, GRK2 inh 1 and Efflux pump mplx 0.
Screening O=C(O)c1ccc(N/N=C/c2c(F)cccc2Cl)cc1 returned ATG4B inh -1, CR mimetic SO 98, GRK2 inh 1 and Efflux pump mplx 0.
Screening S=C1NCCOCCNC(=S)NCCOCCOCCN1 returned ATG4B inh -6, CR mimetic SO 78, GRK2 inh 0 and Efflux pump mplx 0.
For CCC1CCCCN1CCCNC(=O)CN1C(=O)COc2ccc(S(=O)(=O)N3CCOCC3)cc21 (configuration not stated) the results were ATG4B inh -5, CR mimetic SO 112, GRK2 inh 0, Efflux pump mplx 43*, Yeast cmpd fluor 103, Mdr1 pump inh 0, Cdr2 pump inh 94 and CaCdr1 efflux inh 0.
`O=C(COC(=O)c1c[nH]c2ccccc12)Nc1ccccc1` gave ATG4B inh -9, CR mimetic SO 85, GRK2 inh 0 and Efflux pump mplx 0.
Screening CC(=O)c1c(COC(=O)c2ccccc2)nc2ccccc2[n+]1[O-] returned ATG4B inh -4, CR mimetic SO 111, GRK2 inh 2, Efflux pump mplx 1.8*, Yeast cmpd fluor 95, Mdr1 pump inh 0, Cdr2 pump inh 105 and CaCdr1 efflux inh 0.
For N#CCSc1nc2c(sc(=S)n2Cc2ccco2)c(=O)n1-c1ccc(F)cc1 the results were ATG4B inh 8, CR mimetic SO 124, GRK2 inh 0, Efflux pump mplx 5.9*, Yeast cmpd fluor 111, Mdr1 pump inh 0, Cdr2 pump inh 116 and CaCdr1 efflux inh 0.
For CCc1ccccc1NC(=O)CNC(=O)CCNC(=O)Nc1ccccc1 the results were ATG4B inh -8, CR mimetic SO 90, GRK2 inh 0 and Efflux pump mplx 0.
O=C(NCC(=O)N1CCN(c2ccccc2)CC1)c1ccco1 was read as ATG4B inh -3, CR mimetic SO 121, GRK2 inh 1 and Efflux pump mplx 0.
Screening CN(CC(=O)Nc1ccc(Cl)cc1)C(=O)c1sccc1-c1ccccc1 returned ATG4B inh 0, CR mimetic SO 82, GRK2 inh 0 and Efflux pump mplx 0.
Screening CC(=O)Nc1ccc(S(=O)(=O)N2CCN(c3nc4ccccc4n3CC(C)C)CC2)cc1 returned ATG4B inh -3, CR mimetic SO 92, GRK2 inh 0, Efflux pump mplx 1.0*, Yeast cmpd fluor 100, Mdr1 pump inh 0, Cdr2 pump inh 114 and CaCdr1 efflux inh 0.
`O=C(O)CC1c2ccccc2CCN1S(=O)(=O)c1cccs1` (configuration not stated) gave ATG4B inh 6, CR mimetic SO 101, GRK2 inh 0, Efflux pump mplx 2.2*, Yeast cmpd fluor 100, Mdr1 pump inh 0, Cdr2 pump inh 105 and CaCdr1 efflux inh 0.
For COc1ccc2[nH]cc(C(=O)CN3CCC(C)CC3)c2c1 the results were ATG4B inh -4, CR mimetic SO 108, GRK2 inh 0, Efflux pump mplx 8.2*, Yeast cmpd fluor 105, Mdr1 pump inh 0, Cdr2 pump inh 112 and CaCdr1 efflux inh 0.

High-throughput results (PubChem)
